Whole data set: some 16,000 sequences, median “rpm ratio (pull-down/input)” near 0.5, cut for the highest 2% near 5.5. The sample holds the highest values, similar sequences and a random draw of the others, so the mix is not that of the screen.
biological target: T1, MBP-FoxP3dN (Mus musculus, UniProt Q99JB6 188-423); experiment: PD-seq (MBP pull-down with sequencing); 20 mM Tris-HCl pH 7.5, 100 mM NaCl, 1.5 mM MgCl2, 0.4 uM protein, 0.1 uM dsDNA library, 30 min, room temperature, amylose pull-down; high values mean tight binding; settings: protein: recombinant; tags: His6-MBP; chain copies: 2; dsDNA, one strand shown
T1 sequence: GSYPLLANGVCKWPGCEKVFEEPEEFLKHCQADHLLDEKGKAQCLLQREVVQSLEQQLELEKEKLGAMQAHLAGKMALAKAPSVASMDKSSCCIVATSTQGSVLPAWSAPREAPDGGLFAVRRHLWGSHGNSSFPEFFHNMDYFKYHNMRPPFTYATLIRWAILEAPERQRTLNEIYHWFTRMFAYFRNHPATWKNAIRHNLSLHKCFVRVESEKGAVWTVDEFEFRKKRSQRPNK
Procedure, shortened: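 Binding is the reads-per-million enrichment of pull-down relative to input, pooled across replicates. For this, 0.4 µM His6-MBP-tagged mouse FoxP3 or FoxP1 fragment lacking the N-terminus, made in E. coli, was incubated with 0.1 µM Klenow-filled double-stranded degenerate DNA library for 30 min at room temperature in Tris pH 7.5 buffer with NaCl and MgCl2. Complexes bound to amylose resin were washed three times before proteinase K released the DNA for PCR barcoding and Illumina sequencing.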

First: GATGATTGTTCTCCCAGCTGATGAATTGAGCACGTCGAGTAAACAAATTTTCCTAATCTTTCTGTTCAAGCGCCATCTAC
Second: GATGATTGTTCTCCCAGCTGATGAATTCGTATGCTCGAGTAAACAAATTTTCCTAATCTTTCTGTTCAAGCGCCATCTAC
The binding signal of the first is lower: 0.919 RPM ratio (pull-down/input) for the first, 2.01 RPM ratio (pull-down/input) for the second.

Compared with “GATGATTGTTCTCCCAGCTGATGAATTTGGCGACTCGAGTAAACAAATTTTCCTAATCTTTCTGTTCAAGCGCCATCTAC”, “GATGATTGTTCTCCCAGCTGATGAATTTCTGCTGTCGAGTAAACAAATTTTCCTAATCTTTCTGTTCAAGCGCCATCTAC” is lower in binding signal: 1.79 RPM ratio (pull-down/input) for the first, 0.378 RPM ratio (pull-down/input) for the second.

Compared with “GATGATTGTTCTCCCAGCTGATGAATTACTTGTTTCGAGTAAACAAATTTTCCTAATCTTTCTGTTCAAGCGCCATCTAC”, “GATGATTGTTCTCCCAGCTGATGAATTCCTGAAATCGAGTAAACAAATTTTCCTAATCTTTCTGTTCAAGCGCCATCTAC” is lower in binding signal: 0.804 RPM ratio (pull-down/input) for the first, 0.237 RPM ratio (pull-down/input) for the second.

Compared with “GATGATTGTTCTCCCAGCTGATGAATTTGAGTTATCGAGTAAACAAATTTTCCTAATCTTTCTGTTCAAGCGCCATCTAC”, “GATGATTGTTCTCCCAGCTGATGAATTACCCTGATCGAGTAAACAAATTTTCCTAATCTTTCTGTTCAAGCGCCATCTAC” is lower in binding signal: 0.953 RPM ratio (pull-down/input) for the first, 0.253 RPM ratio (pull-down/input) for the second.

Going from “GATGATTGTTCTCCCAGCTGATGAATTTAGATTCTCGAGTAAACAAATTTTCCTAATCTTTCTGTTCAAGCGCCATCTAC” to “GATGATTGTTCTCCCAGCTGATGAATTCTGTGTATCGAGTAAACAAATTTTCCTAATCTTTCTGTTCAAGCGCCATCTAC”, the binding signal rises from 0.815 RPM ratio (pull-down/input) to 5.85 RPM ratio (pull-down/input).

Going from “GATGATTGTTCTCCCAGCTGATGAATTGTGTGTATCGAGTAAACAAATTTTCCTAATCTTTCTGTTCAAGCGCCATCTAC” to “GATGATTGTTCTCCCAGCTGATGAATTTGTGTAATCGAGTAAACAAATTTTCCTAATCTTTCTGTTCAAGCGCCATCTAC”, the binding signal falls from 6.39 RPM ratio (pull-down/input) to 4.48 RPM ratio (pull-down/input).

Compared with “GATGATTGTTCTCCCAGCTGATGAATTTTGTGTATCGAGTAAACAAATTTTCCTAATCTTTCTGTTCAAGCGCCATCTAC”, “GATGATTGTTCTCCCAGCTGATGAATTGTGTAAATCGAGTAAACAAATTTTCCTAATCTTTCTGTTCAAGCGCCATCTAC” is lower in binding signal: 6.55 RPM ratio (pull-down/input) for the first, 0.96 RPM ratio (pull-down/input) for the second.

Compared with “GATGATTGTTCTCCCAGCTGATGAATTCTCTGTATCGAGTAAACAAATTTTCCTAATCTTTCTGTTCAAGCGCCATCTAC”, “GATGATTGTTCTCCCAGCTGATGAATTGTGTATATCGAGTAAACAAATTTTCCTAATCTTTCTGTTCAAGCGCCATCTAC” is higher in binding signal: 0.441 RPM ratio (pull-down/input) for the first, 6.5 RPM ratio (pull-down/input) for the second.

Compared with “GATGATTGTTCTCCCAGCTGATGAATTTGGTGTATCGAGTAAACAAATTTTCCTAATCTTTCTGTTCAAGCGCCATCTAC”, “GATGATTGTTCTCCCAGCTGATGAATTCTTTGTATCGAGTAAACAAATTTTCCTAATCTTTCTGTTCAAGCGCCATCTAC” is lower in binding signal: 3.25 RPM ratio (pull-down/input) for the first, 0.57 RPM ratio (pull-down/input) for the second.

Going from “GATGATTGTTCTCCCAGCTGATGAATTTTCTGTATCGAGTAAACAAATTTTCCTAATCTTTCTGTTCAAGCGCCATCTAC” to “GATGATTGTTCTCCCAGCTGATGAATTGAGTATATCGAGTAAACAAATTTTCCTAATCTTTCTGTTCAAGCGCCATCTAC”, the binding signal rises from 0.456 RPM ratio (pull-down/input) to 1.7 RPM ratio (pull-down/input).

First: GATGATTGTTCTCCCAGCTGATGAATTGTATATCTCGAGTAAACAAATTTTCCTAATCTTTCTGTTCAAGCGCCATCTAC
Second: GATGATTGTTCTCCCAGCTGATGAATTTCAACGGTCGAGTAAACAAATTTTCCTAATCTTTCTGTTCAAGCGCCATCTAC
The binding signal of the first is higher: 3.03 RPM ratio (pull-down/input) for the first, 0.241 RPM ratio (pull-down/input) for the second.

First: GATGATTGTTCTCCCAGCTGATGAATTTGGTGGCTCGAGTAAACAAATTTTCCTAATCTTTCTGTTCAAGCGCCATCTAC
Second: GATGATTGTTCTCCCAGCTGATGAATTTCATAACTCGAGTAAACAAATTTTCCTAATCTTTCTGTTCAAGCGCCATCTAC
The binding signal of the first is higher: 1.09 RPM ratio (pull-down/input) for the first, 0.332 RPM ratio (pull-down/input) for the second.

First: GATGATTGTTCTCCCAGCTGATGAATTATTCATCTCGAGTAAACAAATTTTCCTAATCTTTCTGTTCAAGCGCCATCTAC
Second: GATGATTGTTCTCCCAGCTGATGAATTTAGACCGTCGAGTAAACAAATTTTCCTAATCTTTCTGTTCAAGCGCCATCTAC
The binding signal of the first is lower: 0.399 RPM ratio (pull-down/input) for the first, 0.5 RPM ratio (pull-down/input) for the second.

First: GATGATTGTTCTCCCAGCTGATGAATTGTATCTCTCGAGTAAACAAATTTTCCTAATCTTTCTGTTCAAGCGCCATCTAC
Second: GATGATTGTTCTCCCAGCTGATGAATTGTGTATCTCGAGTAAACAAATTTTCCTAATCTTTCTGTTCAAGCGCCATCTAC
The binding signal of the first is lower: 1.51 RPM ratio (pull-down/input) for the first, 6.36 RPM ratio (pull-down/input) for the second.

Going from “GATGATTGTTCTCCCAGCTGATGAATTCTGTATCTCGAGTAAACAAATTTTCCTAATCTTTCTGTTCAAGCGCCATCTAC” to “GATGATTGTTCTCCCAGCTGATGAATTTGACTTTTCGAGTAAACAAATTTTCCTAATCTTTCTGTTCAAGCGCCATCTAC”, the binding signal falls from 4.93 RPM ratio (pull-down/input) to 0.49 RPM ratio (pull-down/input).

Compared with “GATGATTGTTCTCCCAGCTGATGAATTGACGTAGTCGAGTAAACAAATTTTCCTAATCTTTCTGTTCAAGCGCCATCTAC”, “GATGATTGTTCTCCCAGCTGATGAATTTAAGCATTCGAGTAAACAAATTTTCCTAATCTTTCTGTTCAAGCGCCATCTAC” is higher in binding signal: 0.381 RPM ratio (pull-down/input) for the first, 5.65 RPM ratio (pull-down/input) for the second.

Going from “GATGATTGTTCTCCCAGCTGATGAATTAAGCAGCTCGAGTAAACAAATTTTCCTAATCTTTCTGTTCAAGCGCCATCTAC” to “GATGATTGTTCTCCCAGCTGATGAATTAAATTTCTCGAGTAAACAAATTTTCCTAATCTTTCTGTTCAAGCGCCATCTAC”, the binding signal falls from 1.33 RPM ratio (pull-down/input) to 0.664 RPM ratio (pull-down/input).

First: GATGATTGTTCTCCCAGCTGATGAATTAAGCTGTTCGAGTAAACAAATTTTCCTAATCTTTCTGTTCAAGCGCCATCTAC
Second: GATGATTGTTCTCCCAGCTGATGAATTAAGCATTTCGAGTAAACAAATTTTCCTAATCTTTCTGTTCAAGCGCCATCTAC
The binding signal of the first is lower: 1.12 RPM ratio (pull-down/input) for the first, 6.1 RPM ratio (pull-down/input) for the second.

Going from “GATGATTGTTCTCCCAGCTGATGAATTAAGCATCTCGAGTAAACAAATTTTCCTAATCTTTCTGTTCAAGCGCCATCTAC” to “GATGATTGTTCTCCCAGCTGATGAATTAAGCCATTCGAGTAAACAAATTTTCCTAATCTTTCTGTTCAAGCGCCATCTAC”, the binding signal falls from 6.6 RPM ratio (pull-down/input) to 4.08 RPM ratio (pull-down/input).

Compared with “GATGATTGTTCTCCCAGCTGATGAATTAAAGCATTCGAGTAAACAAATTTTCCTAATCTTTCTGTTCAAGCGCCATCTAC”, “GATGATTGTTCTCCCAGCTGATGAATTACAGCATTCGAGTAAACAAATTTTCCTAATCTTTCTGTTCAAGCGCCATCTAC” is lower in binding signal: 5.57 RPM ratio (pull-down/input) for the first, 5.18 RPM ratio (pull-down/input) for the second.

Going from “GATGATTGTTCTCCCAGCTGATGAATTTTAAGCATCGAGTAAACAAATTTTCCTAATCTTTCTGTTCAAGCGCCATCTAC” to “GATGATTGTTCTCCCAGCTGATGAATTTAAACATTCGAGTAAACAAATTTTCCTAATCTTTCTGTTCAAGCGCCATCTAC”, the binding signal falls from 0.881 RPM ratio (pull-down/input) to 0.704 RPM ratio (pull-down/input).

For “GATGATTGTTCTCCCAGCTGATGAATTCAAGCATTCGAGTAAACAAATTTTCCTAATCTTTCTGTTCAAGCGCCATCTAC”, the binding signal was 4.27 RPM ratio (pull-down/input).

Reference: publication PMC12820563, “FoxP3 forms a head-to-head dimer in vivo and stabilizes its multimerization on adjacent microsatellites”
